PubChem BioAssay AID1851 (National Center for Advancing Translational Sciences (NCATS), 2009)
Hit rate of the full screen: of about 16,000 compounds, about 5,100 (32%) were called active. Inconclusive results (about 25%) are left out. The call rests on the fitted dose curve; in most records, active means well fitted curve in the direction sought with a large enough effect; inconclusive means small, poorly fitted or top-dose-only effect, or effect the other way; inactive means no such curve, though single readings can be large or run the other way. The list shows a part of the results.

Target: Cytochrome P450 3A4 (Homo sapiens) (UniProt P08684)
Sequence (P08684 whole entry, looked up): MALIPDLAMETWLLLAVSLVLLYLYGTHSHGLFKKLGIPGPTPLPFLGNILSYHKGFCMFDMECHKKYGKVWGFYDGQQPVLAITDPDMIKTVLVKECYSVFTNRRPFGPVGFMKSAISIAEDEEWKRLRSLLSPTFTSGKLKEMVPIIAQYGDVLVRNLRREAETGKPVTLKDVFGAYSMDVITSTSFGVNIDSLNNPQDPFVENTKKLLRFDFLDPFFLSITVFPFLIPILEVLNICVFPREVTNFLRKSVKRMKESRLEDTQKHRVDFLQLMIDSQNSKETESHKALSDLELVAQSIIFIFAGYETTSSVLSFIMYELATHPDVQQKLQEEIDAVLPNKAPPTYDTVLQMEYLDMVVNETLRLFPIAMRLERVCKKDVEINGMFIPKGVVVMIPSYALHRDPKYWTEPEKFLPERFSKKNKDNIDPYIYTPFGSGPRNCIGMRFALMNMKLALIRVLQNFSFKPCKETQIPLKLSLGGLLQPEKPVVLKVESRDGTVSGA
Test: Cytochrome panel assay with activity outcomes
Conditions: recombinant CYP, pro-luciferin dealkylation, luminescence, p450-cyp3a4; series mostly up to 57.1 µM
On the % scale 0 is the no-effect control and ±100 the full control effect.

SMILES | activity, negative = inhibition | AC50
COc1ccc(OC)c2c(=S)c3ccccc3[nH]c12 |  | 7.94 µM (active)
O=C(c1csnn1)N1CCC2(CCCN(c3ccc(-c4ccccc4)cc3)C2)CC1 |  | 7.94 µM (active)
Cc1ccc(-n2c3c(c(=O)[nH]c2=O)C(C(F)(F)F)(C(F)(F)F)NC(=O)N3)cc1 | -3.33% [at 2.29 µM] (inactive) | 
COc1ccc(C(Cl)=C(c2ccc(OC)cc2)c2ccc(OC)cc2)cc1 |  | inactive
Cc1cc(NC(=O)c2ccccc2Cl)c(C(C)C)cc1O |  | 25.1 µM (active)
C=C(CC1([C@@H](NP(=O)(c2ccccc2)c2ccccc2)[C@H]2C[C@@H]2CCN(C(=O)OCC)S(=O)(=O)c2ccc(C)cc2)CC1)c1ccccc1 |  | 1.58 µM (active)
Cc1cccc([C@@H]2CN(C)CCc3c2cc(O)c(O)c3Cl)c1 |  | inactive
O=C(COc1ccc(Cl)cc1Cl)N/N=C/CCc1ccccc1 |  | 11.2 µM (active)
COCCn1c(=O)c(-c2cn(C)c3ccccc23)nc2cncnc21 |  | 3.16 µM (active)
Cc1ccc(-c2cc(-c3nnc(SCC(=O)NC(C)C(C)C)n3N)c3ccccc3n2)cc1 (centres undefined) |  | 14.1 µM (active)
CC(C)(C)c1ccc(OC(=O)Nc2ccc(O)c(C(=O)O)c2)cc1 | -11.3% [at 11.4 µM] (inactive) | 
Clc1ccccc1-c1nc(NCCN2CCOCC2)c2ccccc2n1 |  | 15.8 µM (active)
COc1ccc(Nc2cc(C(=O)NCCCN3CCN(C)CC3)c3ccccc3n2)cc1 |  | inactive
O=[N+]([O-])c1cc(/C=N/N2CCN(C3c4ccccc4-c4ccccc43)CC2)ccc1Cl |  | inactive
Cc1ccc(-n2c(-c3cc(C)n(C)n3)n[nH]c2=S)cc1 |  | 14.1 µM (active)
COc1ccc2c(c1)CCc1sc(NC(=O)c3ccc(C)cc3)nc1-2 |  | 10 µM (active)
N#Cc1cccc(-c2ccc3ncnc(NCc4cccs4)c3c2)c1 |  | 3.16 µM (active)
O=C(O)[C@@H](O)[C@@H](O)[C@@H](O[C@H]1O[C@@H](CO)[C@@H](O)[C@@H](O)[C@@H]1O)[C@@H](O)CO | 1.47% [at 25.6 µM] (inactive) | 
S=C(S)NCCN1CCNCC1 | -13.6% [at 11.4 µM] (inactive) | 
CN(C)CC[C@H](c1ccc(Cl)cc1)c1ccccn1 |  | inactive
Cc1cccc(NC(=S)NC(=O)c2cc(-c3ccccc3)nc3ccccc23)c1 | -27.7% [at 11.4 µM] (inactive) | 
COc1ccccc1CNc1ncnc2ccc(-c3ccccc3C#N)cc12 |  | 3.98 µM (active)
Cc1cc(N2C(=O)C(O)=C(C(=O)c3cccs3)C2c2cccc(O)c2)no1 (centres undefined) |  | inactive
Cc1noc(C)c1C(=O)N1CCC[C@@]2(CCN(c3ccccc3)C2)C1 |  | 5.01 µM (active)
O=C(Nc1ncc(Cc2cccc(Cl)c2)s1)C1=NCCN1 |  | inactive
Cc1c(S(=O)(=O)O)ccc(N=Nc2c(O)c(C(=O)O)cc3ccccc23)c1Cl | 1.31% [at 11.4 µM] (inactive) | 
c1ccc(CNc2ccnc(-c3ccoc3)n2)cc1 |  | 10 µM (active)

SMILES | activity, negative = inhibition | AC50
COc1ccccc1CNc1ncnc2ccc(-c3ccccc3OC)cc12 |  | 6.31 µM (active)
CCC(C)Nc1nc(OCC(F)(F)F)nc(OCC(F)(F)F)n1 (centres undefined) | 4.7% [at 11.4 µM] (inactive) | 
Cc1ccc(N2C(=O)CC(c3ccsc3)C3=C2CC(C)(C)CC3=O)cc1 (centres undefined) |  | 2.24 µM (active)
Cc1ccc(OC(=O)c2cccc(C(=O)Oc3ccc(C)cn3)n2)nc1 |  | inactive
Cc1ccc2c(c1)N(CC(=O)NC1CCCc3ccccc31)C(=O)CO2 (centres undefined) |  | 7.08 µM (active)
Cc1ccc(NC(=O)c2ccc(CSc3nnc(-c4ccncc4)n3C)cc2)cc1 |  | inactive
O=C(Oc1ccccc1)N1CCC2(CC1)CCN(c1ccncc1)CC2 |  | inactive
Cc1ccccc1-c1cc(NCc2cccnc2)ncn1 |  | 10 µM (active)
CC(C)n1nnnc1SCC(=O)c1ccc2c(c1)OCCO2 |  | inactive
CC(C)C12CC[C@@]3(CC[C@H]4[C@@](C)(CCC[C@]4(C)C(=O)O)[C@@H]3C1)[C@@H](CN)C2 | -9.26% [at 11.4 µM] (inactive) | 
CC(=O)NCCNc1ncnc2ccc(-c3ccccc3Cl)cc12 |  | 15.8 µM (active)
C=C(CC)C(=O)c1ccc(OCC(=O)O)c(Cl)c1Cl | -0.171% [at 25.6 µM] (inactive) | 
COc1ccc(S(=O)(=O)N(CC(=O)NCC2CCCO2)c2ccc(F)cc2)cc1OC (centres undefined) |  | 8.91 µM (active)
Cc1oc(-c2ccccc2F)nc1CSCC(=O)NCc1ccc2c(c1)OCO2 |  | 1 µM (active)
Oc1ccc(CNCc2ccccc2)c2cccnc12 | -8.41% [at 11.4 µM] (inactive) | 
Oc1ccc(Cc2nccc3cc(O)c(O)cc23)cc1O | -11.6% [at 11.4 µM] (inactive) | 
Nc1nc(C(=O)O)c(N=Nc2ccccc2)c(=O)[nH]1 | -12.5% [at 11.4 µM] (inactive) | 
O=C(O)[C@@H]1[C@@H](C(=O)O)[C@]23C[C@@]2(C(=O)O)[C@]2(C(=O)O)CCC3=C3CCCC312 | 7.71% [at 11.4 µM] (inactive) | 
COc1ccc(-c2ccc(C(=S)N3CCN(C(C)=O)CC3)o2)cc1 |  | 25.1 µM (active)
CN(C)CCCO[C@H]1[C@@H]2OC(C)(C)O[C@@H]2O[C@@H]1[C@H](O)CO | 1.58% [at 25.6 µM] (inactive) | 
CC(C)CO/N=C1/[C@H]2O[C@@H]2[C@@H](O)[C@H]2[C@H]1CCn1c(=O)n(C)c(=O)n12 | -9.68% [at 11.4 µM] (inactive) | 
O=C(Nc1cnn(Cc2ccc(Cl)cc2)c1)c1ccc([N+](=O)[O-])cc1 | -0.424% [at 2.29 µM] (inactive) | 
CCOc1cc(/C=C2\CCC/C(=C\c3cc(Cl)c(O)c(OCC)c3)C2=O)cc(Cl)c1O | -14.8% [at 2.29 µM] (inactive) | 
Nc1ccc(C(=O)C[C@H](N)C(=O)O)cc1O | -6.46% [at 11.4 µM] (inactive) | 
CC(=O)Nc1ccc(NC(=O)c2ccccc2CC[N+](=O)[O-])cc1 |  | 1.78 µM (active)
NC1=NC2(CCCCC2)N=C(Nc2ccc(F)cc2F)N1 |  | inactive
COc1ccc2c(Cl)c(C(=O)NCCCn3ccnc3)sc2c1Cl |  | 0.501 µM (active)
